Out of some 46,000 compounds screened, about 430 (0.93%) were called active. Cut-off read from the data, not from the text of the source: active = normalized absorbance mostly below about 85% (no sharp cut-off); inactive = mostly above about 86%. What follows is part of a selection rich in actives, with near analogues and random picks from the rest.
System: Vaccinia virus DNA polymerase (E9) processive complex
Experiment: vaccinia E9 polymerase processive synthesis inhibitors, primary screen, biochemical, absorbance (AID 493162)
Conditions: in vitro processive DNA synthesis, absorbance read-out; hits give low values; concentration not given here

**Q.** With `O=S(=O)(Cc1ccc(Cl)cc1)N1CCc2ccccc2C1` as the compound, how does the normalized absorbance read?
**A.** Its normalized absorbance is 107% (inactive).

**Q.** With `CCOC(=O)CSc1nc(N)c2c3c(sc2n1)CCC3` as the compound, how does the normalized absorbance read?
**A.** The normalized absorbance was 95.7% (inactive).

**Q.** `N#CCCn1c(=S)n(CCC#N)c2ccccc21` was tested. Which normalized absorbance did it give?
**A.** The normalized absorbance was 106% (inactive).

**Q.** How did the normalized absorbance turn out when `COc1ccc(-c2cc(-c3ccccc3)nc(SCC(N)=NC#N)c2C#N)cc1` was run?
**A.** The normalized absorbance was 100% (inactive).

**Q.** For `O=c1c2cccc3c2c(nn1CN1CCCCC1)-c1ccccc1-3`, which normalized absorbance is on record?
**A.** Its normalized absorbance is 76% (active).

**Q.** `CCOC(=O)CSc1nc2ccccc2n1C(=O)Oc1ccccc1` was tested. Which normalized absorbance did it give?
**A.** The normalized absorbance was 95.5% (inactive).

**Q.** For `O=C(COC(=O)c1ccc2ccccc2n1)Nc1ccc(Cl)c(C(F)(F)F)c1`, which normalized absorbance is on record?
**A.** Its normalized absorbance is 100% (inactive).

**Q.** With `Cc1nc2sc(C(c3ccc(F)cc3)N3CCC(O)CC3)c(O)n2n1` (stereo unspecified) as the compound, how does the normalized absorbance read?
**A.** Its normalized absorbance is 101% (inactive).

**Q.** `COc1ccc(NS(=O)(=O)c2ccc(Oc3c(C#N)cccc3C#N)cc2)cc1` was tested. Which normalized absorbance did it give?
**A.** Its normalized absorbance is 104% (inactive).

**Q.** Which normalized absorbance does the source give for `Cc1ccc2nc(Nc3ccccc3)cc(C)c2c1` here?
**A.** Its normalized absorbance is 100% (inactive).

**Q.** With `CCOc1ncccc1C(=O)Nc1cccc(C(F)(F)F)c1` as the compound, how does the normalized absorbance read?
**A.** The normalized absorbance was 102% (inactive).

**Q.** How did the normalized absorbance turn out when `CCCCn1c(CCCNC(=O)CC)nc2ccccc21` was run?
**A.** The normalized absorbance was 98.7% (inactive).

**Q.** `O=C(N/C(=C/c1ccccc1)P(=O)(O)c1ccccc1)c1ccccc1` was tested. Which normalized absorbance did it give?
**A.** The normalized absorbance was 98.3% (inactive).

**Q.** With `O=C(O)c1ccc(N=Cc2ccc(OC(=O)c3sc4ccccc4c3Cl)cc2)cc1` as the compound, how does the normalized absorbance read?
**A.** Its normalized absorbance is 100% (inactive).

**Q.** Which normalized absorbance does the source give for `COc1cccc(C2=Nc3ccccc3C2=O)c1` here?
**A.** Its normalized absorbance is 99.2% (inactive).

**Q.** `Cc1nc(C)nc(N(Cc2ccccc2)Cc2ccccc2)n1` was tested. Which normalized absorbance did it give?
**A.** The normalized absorbance was 94.7% (inactive).

**Q.** How did the normalized absorbance turn out when `NC(=O)C(Cc1ccccc1)NC(=O)C12CC3CC(CC(C3)C1)C2` (stereo unspecified) was run?
**A.** Its normalized absorbance is 72.6% (inactive).

**Q.** How did the normalized absorbance turn out when `O=c1c2ccccc2c(-c2ccccc2)nn1Cc1ccccc1` was run?
**A.** The normalized absorbance was 99.7% (inactive).

**Q.** With `C=CCSc1nc(N)cc(=O)[nH]1` as the compound, how does the normalized absorbance read?
**A.** Its normalized absorbance is 101% (inactive).

**Q.** With `COc1ccc(C2C(C#N)=C(N)OC(C)=C2C(=O)OCc2ccccc2)cc1` (stereo unspecified) as the compound, how does the normalized absorbance read?
**A.** Its normalized absorbance is 102% (inactive).

**Q.** How did the normalized absorbance turn out when `CCCCN1N=C(C)CC1=O` was run?
**A.** Its normalized absorbance is 99.9% (inactive).

**Q.** With `CN(C(=O)COC(=O)c1cnc(Cl)c(Cl)c1)c1ccccc1` as the compound, how does the normalized absorbance read?
**A.** Its normalized absorbance is 101% (inactive).

**Q.** For `C=CCN1C(=O)/C(=C/c2ccc3c(c2)n(C)c(=O)n3C)C(=O)NC1=S`, which normalized absorbance is on record?
**A.** Its normalized absorbance is 100% (inactive).

**Q.** For `Nc1[nH]c(=S)sc1C(=O)Nc1nccs1`, which normalized absorbance is on record?
**A.** The normalized absorbance was 58.3% (active).

**Q.** How did the normalized absorbance turn out when `O=C1CC(c2ccc(Cl)cc2)Sc2nc3ccccc3n21` (stereo unspecified) was run?
**A.** Its normalized absorbance is 100% (inactive).

**Q.** With `Cc1nnc(SCC(=O)O)[nH]c1=O` as the compound, how does the normalized absorbance read?
**A.** The normalized absorbance was 96.1% (inactive).

**Q.** For `C=CCN(C(=O)c1cccc2c1SCCC2=O)c1ccccc1`, which normalized absorbance is on record?
**A.** The normalized absorbance was 113% (inactive).

**Q.** Which normalized absorbance does the source give for `CC(C)CNS(=O)(=O)C1CCS(=O)(=O)C1` (stereo unspecified) here?
**A.** The normalized absorbance was 102% (inactive).

**Q.** With `COc1ccc2nc(C(=O)N3CCN(C)CC3)sc2c1` as the compound, how does the normalized absorbance read?
**A.** Its normalized absorbance is 85.1% (inactive).

**Q.** For `CCc1ccccc1Nc1cc(C(=O)NCC2COc3ccccc3O2)c2ccccc2n1` (stereo unspecified), which normalized absorbance is on record?
**A.** Its normalized absorbance is 99.1% (inactive).

**Q.** With `Cc1cc(Nc2ccc(Cl)cc2)n2c(nc3ccccc32)c1C#N` as the compound, how does the normalized absorbance read?
**A.** Its normalized absorbance is 100% (inactive).

**Q.** For `COc1ccc(-c2nnn(-c3cccc(C(F)(F)F)c3)c2N)cc1OC`, which normalized absorbance is on record?
**A.** The normalized absorbance was 112% (inactive).

**Q.** How did the normalized absorbance turn out when `COc1ccc(C2CC(=O)n3nc(-c4ccccc4)nc3S2)cc1OC` (stereo unspecified) was run?
**A.** Its normalized absorbance is 100% (inactive).

**Q.** With `CC(=O)n1c(C=Nc2ccccc2)c(O)c2ccccc21` as the compound, how does the normalized absorbance read?
**A.** Its normalized absorbance is 99.4% (inactive).

**Q.** Which normalized absorbance does the source give for `O=C(OCC(=O)N1CCCC1)c1ccc(Oc2ccccc2)cc1` here?
**A.** The normalized absorbance was 94.5% (inactive).

**Q.** `COc1ccc(Cl)cc1-n1c(SCc2cccc(Cl)c2)nnc1-c1cc2occc2n1C` was tested. Which normalized absorbance did it give?
**A.** The normalized absorbance was 108% (inactive).

**Q.** For `Cc1c(C(=O)NCCCN2CCCCCC2)oc2ccc3nc(N(C)C)sc3c12`, which normalized absorbance is on record?
**A.** The normalized absorbance was 64.3% (active).

**Q.** With `CC(=O)Nc1ccc(N2C(=O)C=CC2=O)cc1` as the compound, how does the normalized absorbance read?
**A.** Its normalized absorbance is 124% (inactive).

**Q.** Which normalized absorbance does the source give for `CC1CCc2sc(NC(=O)Cc3ccccc3)c(C(N)=O)c2C1` (stereo unspecified) here?
**A.** The normalized absorbance was 89.9% (inactive).

**Q.** `Nc1ccc(-c2nc3ccccc3[nH]2)c(N)c1` was tested. Which normalized absorbance did it give?
**A.** Its normalized absorbance is 99.3% (inactive).

**Q.** For `O=C(Nc1nccs1)c1cc(=O)c2ccccc2o1`, which normalized absorbance is on record?
**A.** Its normalized absorbance is 101% (inactive).

**Q.** How did the normalized absorbance turn out when `O=C(NCCN1CCCc2ccccc21)c1cc(-c2cccs2)nc2ccccc12` was run?
**A.** The normalized absorbance was 96.3% (inactive).

**Q.** With `Cc1cccc(-n2nc3c(c2NC(=O)/C=C\c2ccco2)CSC3)c1C` as the compound, how does the normalized absorbance read?
**A.** Its normalized absorbance is 85.2% (inactive).

**Q.** For `CCN(CC)c1ccc(N=C2C(=C(C#N)C#N)c3ccccc3C2=C(C#N)C#N)cc1`, which normalized absorbance is on record?
**A.** Its normalized absorbance is 99.9% (inactive).

**Q.** How did the normalized absorbance turn out when `Cc1ccc(/C=C/C(=O)NCC2CCCO2)o1` (stereo unspecified) was run?
**A.** The normalized absorbance was 89.2% (inactive).

**Q.** For `C/C(CCc1ccc2c(c1)OCO2)=N\N1C(=N)SC(C(=O)Nc2ccc(C(=O)O)cc2)CC1=O` (stereo unspecified), which normalized absorbance is on record?
**A.** The normalized absorbance was 100% (inactive).

**Q.** For `CN1CCc2ccccc2C1Cc1ccccc1NS(=O)(=O)c1cccc(C(F)(F)F)c1` (stereo unspecified), which normalized absorbance is on record?
**A.** Its normalized absorbance is 97.1% (inactive).

**Q.** `O=C(O)CSc1ccc2ccccc2c1Br` was tested. Which normalized absorbance did it give?
**A.** The normalized absorbance was 85.4% (active).

**Q.** For `O=C(O)c1ccccc1-c1ccccc1C(=O)Nc1nccs1`, which normalized absorbance is on record?
**A.** Its normalized absorbance is 70.1% (inactive).

**Q.** With `CSC1=NCCN1S(=O)(=O)c1ccc(Br)cc1` as the compound, how does the normalized absorbance read?
**A.** Its normalized absorbance is 110% (inactive).

**Q.** Which normalized absorbance does the source give for `Cc1c(CNCCC2=CCCCC2)c(C(=O)O)c(C)n1Cc1cccc(Cl)c1` here?
**A.** Its normalized absorbance is 92% (inactive).

— PubChem BioAssay AID493162 (ICCB-Longwood Screening Facility, Harvard Medical School, 2011)
